# Reference: PubChem BioAssay AID504465 (National Center for Advancing Translational Sciences (NCATS), 2011)
# In all, about 2,100 compounds went through this assay and about 210 (10%) were called active. Not shown: some 53% with an inconclusive outcome. The list shows a part of the results. A number with no mark means an inactive call. Calls come from the whole dose curve; as a rule, active = well fitted inhibition curve with a large enough effect; inconclusive = small, poorly fitted or top-dose-only effect, or effect the other way; inactive = no such curve, though single readings can be large or run the other way.
# Experiment: IN Cell qHTS Assay for Inhibitors of the mTORC1 Signaling Pathway in MEF (Tsc2-/-, p53-/-) Cells: Sytravon; note: nearly all actives have a fitted effect of over 60% in size
# Conditions: phospho-rpS6 immunofluorescence, 24 h; series mostly up to 38.3 µM; activity, negative = inhibition: at the top concentration
# From the text: NIH Molecular Libraries Probe Production Centers Network [MLPCN] NIH Chemical Genomics Center [NCGC] MLPCN Grant: NS059428-01 Assay Submitter (PI): Blenis, John; Hoffman, Greg; Harvard University NCGC Assay Overview: Thee mammalian target of rapamycin (mTOR) is an intracellular serine/threonine kinase Aberrant regulation of mTOR signaling plays a causative role in a number of human diseases, including cancer, benign tumors such as lymphangioleiomyomatosis (LAM) and Tuberous Sclerosis Complex (TSC), and metabolic diseases such as diabetes and obesity. This project aims to identify inhibitors of ribosomal protein S6 (rpS6) phosphorylation. The phosphorylation of rpS6 is a key event downstream of mTOR activation. The assay uses a phospho-specific antibody of phospho-rpS6 to detect inhibitors of mTOR activation. Mutations in the Tsc1 and Tsc2 genes are the underlying genetic lesions responsible for TSC, causing constitutive activation of the mTORC1 pathway and leading to profound effects on cell metabolism. Aberrant metabolism in cancer has recently received significant attention as a target to develop therapeutic agents in the treatment of cancer1. As Tsc2-/- cells have lost the ability to respond to energy and growth factor deprivation, these cells are unable to properly down regulate cellular biosynthetic processes in response to metabolic stress, and are thus extremely sensitive to glucose deprivation-induced death.2 A central goal of this project is to explore the unique cell survival and metabolic properties of cells with Tsc1 or Tsc2 by screening for compounds that selectively target the Tsc2-/- MEFs by screening both Tsc2-/- and WT MEF cell lines. We hope to better understand these aspects of TSC physiology in order to exploit them for therapeutic benefit.
# NCGC IN Cell Assay Protocol: For quantitative high throughput analysis of mTORC1 signaling, we developed a cell-based assay for immuno-fluorescence based detection of rpS6 phosphorylation on the Acumen Explorer that will be used a platform for the primary small molecule screen. Mouse embryonic fibroblasts (MEFs) are cultured in 1536-well plates using DMEM + 10% FBS. Twenty-four hrs after plating, test compounds (solubilized in DMSO) are delivered and incubated with the cells for 24 hrs at 37 degree Celsius. Following the incubation, media with compound is aspirated and the cells are fixed in 4% paraformaldehyde (PFA) containing PBS + 0.2% TX-100. Next, PFA is aspirated, cells are washed two times with PBS plus 0.2% TX-100 and the cells are blocked for 1 hr at room temperature (blocking buffer: LiCOR Blocking Buffer plus 0.2% TX-100). This is followed by aspiration and staining with Alexa-488 conjugated-phospho-rpS6 Ser235/236 antibody for 2 hours at room temperature (Cell Signaling Technology # 4803, 1:50 dilution in blocking buffer). Cells are washed two times with PBS plus 0.2% TX-100, and stained with 10 uM propidium iodide (PI) for 20-25 minutes for cell number measurement (1:500 dilution of Hoescht staining is also added for IN Cell imaging). Active wells which are selected (based on Acumen results) are imaged on the IN Cell 1000 (GE Healthcare) using the D360/40X and HQ480/40X excitation filters for the Hoechst and Alexa-488 cytoplasmic stains, respectively. The fluorescence emission filters used were HQ460/40M and HQ535/50M for the Hoechst and Alexa-488 cytoplasmic stains, respectively. The normalized phospho-S6 staining is calculated as the ratio of […] for the single concentration rapamycin control (7.5 nM) and DMSO columns. […] Inhibition of the pathway is defined based on the normalized phospho-S6 intensity in rapamycin treated cells. Each treatment is reported as the % positive cells in the well, where thresholds are defined by selecting wells with the highest and lowest signal and differentiating between the % non-active and % active populations. […]
# Potency is the fitted concentration of half-maximal effect.
Structure (SMILES),Potency,"activity, negative = inhibition"
CCOc1ccccc1NC(=O)c1c(NCc2cccs2)sc2c1CCC(C)C2 (centres undefined),,0%
Cc1ccc(NC(=O)Cn2c(=O)c(CNc3ccccc3)cc3cc4c(cc32)OCCO4)cc1,,0%
COc1ccc(C2C(C(=O)Nc3ccccc3)=C(C)Nc3nc(-c4ccc(Cl)cc4)nn32)cc1 (centres undefined),13.1 µM (active),
CCc1ccc(N=C2NC(=O)CC(C(=O)Nc3ccc(OC)cc3)S2)cc1 (centres undefined),,15.4%
CC1CCn2c(nc3cc(C(=O)NCc4ccccc4)ccc32)C1 (centres undefined),,4.17%
O=C(Nc1ccc(F)c(Cl)c1)c1cc(S(=O)(=O)N2CCCc3ccccc32)ccc1F,,6.25%
O=C(Cn1cc(SCc2cccc(C(F)(F)F)c2)c2ccccc21)N1CCCCCC1,,-22.9%
O=C(NCc1ccccc1Cl)c1cnc(N2CCCCC2)c2ccccc12,,-24.1%
CC1=C(C(=O)OCC2CCCCC2)C(c2ccc(Cl)cc2)CC(=O)N1 (centres undefined),,14.2%
COC(=O)c1ccc(C2C=C(c3ccc(Cl)cc3)Nc3nc4ccccc4n32)cc1 (centres undefined),,0%
COc1ccccc1CNC(=O)CCc1c(C)c2ccc(OC)c(C)c2oc1=O,1.47 µM (active),
CCOC(=O)N1CCc2c(sc3c2C(=O)NC(c2cc(OC)c(OC)c(OC)c2)N3)C1 (centres undefined),,-16.6%
CC(C)Oc1cccc(C2CC(=O)Nc3cc4c(cc32)OCO4)c1 (centres undefined),,-57.2%
CC(C)OCCCN1C(=O)c2[nH]nc(-c3ccccc3O)c2C1c1ccc(OCc2ccccc2)cc1 (centres undefined),18.5 µM (active),
Cc1ccc(OCC(=O)Nc2nnc(SCc3cc(=O)n4cc(C)ccc4n3)s2)cc1,,2.68%
COc1ccc(NC(=O)c2ccc3c(c2)c(C)c(C)n3Cc2ccc(F)cc2)cc1,10.4 µM (active),
CCS(=O)(=O)c1ncc(Cl)c(C(=O)NCc2ccc(OC)cc2)n1,3.29 µM (active),
CCC1CCCCN1CCCNC(=O)c1cc2c(Cl)nc3ccccc3c2s1 (centres undefined),14.7 µM (active),
CCc1ccc(CNC(=O)COc2cc(=O)n(CC)c3ccccc23)cc1,,8.06%
CC1=C(C(=O)Nc2ccccc2)C(c2cccnc2)n2nc(SCc3ccccc3F)nc2N1 (centres undefined),,4.84%
COc1ccc(Nc2cc(C)nc3c(C)c(C)ccc23)cc1,,0%
O=S(=O)(c1ccc(Cl)cc1)c1nc(-c2ccco2)oc1SCc1ccccc1F,,-30.3%
Cc1cc(C)cc(NS(=O)(=O)c2ccc(-c3cc(C)no3)cc2)c1,,-19.4%
CC(=O)Nc1c(C(=O)Nc2ccccc2F)oc2ccccc12,,-23.3%
CCC(C(=O)Nc1cc(-c2nc3cccnc3s2)ccc1C)c1ccccc1 (centres undefined),,-14.5%

Structure (SMILES),Potency,"activity, negative = inhibition"
COc1ccccc1C(=O)Nc1ccc2nc(N3CCC(C)CC3)cc(C)c2c1,,2.28%
Cc1ccccc1S(=O)Cc1ccc(C(=O)N2CCN(c3cccc(C)c3C)CC2)o1 (centres undefined),3.69 µM (active),
COc1cccc(CNC(=O)C2Cc3cc(S(=O)(=O)N4CCCCCC4)ccc3N2C(C)=O)c1 (centres undefined),,0%
CC(C)S(=O)(=O)c1oc(-c2cccs2)nc1S(=O)(=O)c1ccc(F)cc1,0.927 µM (active),
COc1ccc(CCNC(=O)c2ccc3c(c2)N=C(C)c2cc(C)ccc2S3)cc1OC,,-12%
COc1cc(NC(=O)c2cccc(F)c2)ccc1NC(=O)c1cc2ccccc2o1,16.5 µM (active),
Cc1cccc(Cn2c(=O)n(CCCC(=O)NCc3ccccc3Cl)c(=O)c3ccccc32)c1,,-5.71%
CCC(C(=O)Nc1ccc(C)c(Cl)c1)n1c(=O)c(-c2ccccc2NC(C)=O)nc2ccccc21 (centres undefined),,-12%
CCOc1ccccc1CNC(=O)CCn1c(=O)c2cccn2c2ccc(F)cc21,,-5.8%
COc1ccccc1Nc1c2c(nc3ccc(NC(=O)c4ccc(N(C)C)cc4)cc13)CCCC2,2.07 µM (active),
CCCCS(=O)(=O)c1oc(-c2cccs2)nc1S(=O)(=O)c1ccc(F)cc1,3.69 µM (active),
CCS(=O)(=O)c1oc(-c2ccc(F)cc2)nc1S(=O)(=O)c1ccc(Br)cc1,2.93 µM (active),
CCN1C(C(=O)c2ccccc2)=C(OC(=O)COc2ccc(OC)cc2)c2ccccc2S1(=O)=O,,-0.826%
N#Cc1ccccc1S(=O)(=O)N1CCC(Oc2ccc(-n3cnnn3)cc2)CC1,,-17.1%
O=C1CC(c2c(F)cccc2Cl)c2c(ccc3ccccc23)N1 (centres undefined),,2%
Cc1cccc(C)c1NC(=O)Cn1c(=O)n(CCC(=O)NCc2ccccc2Cl)c(=O)c2sccc21,,-89.9%
CC(C)S(=O)(=O)c1oc(-c2ccc(F)cc2)nc1S(=O)(=O)c1ccc(F)cc1,0.826 µM (active),
COc1ccc2ncc3c(-c4ccc(C)c(C)c4)nn(CC(=O)Nc4ccccc4)c3c2c1,,-1.93%
CCOc1ccc(-c2oc3ccccc3c(=O)c2O)cc1OCC,,-100%
Cc1ccc(/C=C(\C#N)C(=O)Nc2ccc(Br)cc2)o1,,-12.4%
Fc1ccc(C(NCCc2ccccc2)c2nnc(-c3ccccc3Cl)o2)cc1 (centres undefined),,-3.75%
O=C(Nc1nnc(-c2cc(Cl)ccc2Cl)o1)c1ccc2c(c1)OCCO2,,15.6%
CC(=O)N1CCc2cc(CNS(=O)(=O)c3cccs3)ccc21,,21.8%
Cc1ccc(CN2C(=O)C(O)(CC(=O)c3ccc(C)cc3)c3ccccc32)cc1 (centres undefined),16.5 µM (active),
